Results as given in PubChem BioAssay (NCI).
The panel holds about 83,000 compounds, 20% with a hit somewhere; the sample as a whole holds those more often.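 Note: values are percent growth. 100 is the growth of untreated cells, values between 100 and 0 indicate rising inhibition; between -100 and 0 indicates cell death.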 Active and inactive are the calls of the source. How the source made its calls: active means growth percent below 10; inactive means the rest.

Legend:
Assay in all cases: NCI-60 one-dose screen, 48 h (100 = growth as untreated, 0 = no growth, -100 = all killed)
Conditions in all cases: 10 µM unless noted
DU-145 prostate = test system: DU-145 prostate
K-562 leukemia = test system: K-562 leukemia
MALME-3M melanoma = test system: MALME-3M melanoma
MDA-MB-231 breast = test system: MDA-MB-231 breast
RXF 393 renal = test system: RXF 393 renal
SF-268 CNS = test system: SF-268 CNS
SF-295 CNS = test system: SF-295 CNS
SF-539 CNS = test system: SF-539 CNS
UACC-257 melanoma = test system: UACC-257 melanoma
M14 melanoma = test system: M14 melanoma
HCT-15 colon = test system: HCT-15 colon
HT29 colon = test system: HT29 colon
SNB-75 CNS = test system: SNB-75 CNS
SNB-19 CNS = test system: SNB-19 CNS
U251 CNS = test system: U251 CNS
PC-3 prostate = test system: PC-3 prostate
SK-MEL-5 melanoma = test system: SK-MEL-5 melanoma
UACC-62 melanoma = test system: UACC-62 melanoma
LOX IMVI melanoma = test system: LOX IMVI melanoma
SK-MEL-28 melanoma = test system: SK-MEL-28 melanoma

Measured: growth

NCCCCCCNc1cc(-c2cccc(OC(F)(F)F)c2)nc2ccc(N3CCCC3)cc12
inactive: SNB-19 CNS 16.5%
active: DU-145 prostate -17.4% | K-562 leukemia -52.6% | MALME-3M melanoma -93.8% | MDA-MB-231 breast -79.9% | RXF 393 renal -90.8% | SF-268 CNS -3.93% | SF-295 CNS -69.1% | SF-539 CNS -87.6% | UACC-257 melanoma -67.7% | M14 melanoma -71.4% | HCT-15 colon -54.2% | HT29 colon -2.69% | SNB-75 CNS -32.4% | U251 CNS -59% | PC-3 prostate -5.66% | SK-MEL-5 melanoma -98.4% | UACC-62 melanoma -56.9% | LOX IMVI melanoma -93.6% | SK-MEL-28 melanoma -83.4%

CCN(CC)CC[n+]1cc2cc(OC)c(OC)cc2c2ccc3cc4c(cc3c21)OCO4
inactive: UACC-257 melanoma 18% | HCT-15 colon 32.9% | SNB-19 CNS 14.5% | UACC-62 melanoma 31.7% | SK-MEL-28 melanoma 22.7%
active: DU-145 prostate 1.33% | K-562 leukemia 2.65% | MALME-3M melanoma -2.49% | MDA-MB-231 breast -19.5% | RXF 393 renal -39.1% | SF-268 CNS -16% | SF-295 CNS -2.66% | SF-539 CNS -14.7% | M14 melanoma -54.2% | HT29 colon -50.1% | SNB-75 CNS 3.63% | U251 CNS -38.2% | PC-3 prostate 3.91% | SK-MEL-5 melanoma -68.3% | LOX IMVI melanoma -85.8%

CN(C)CCn1c2ccc(Br)cc2c2nc3ccccc3nc21
inactive: DU-145 prostate 27% | K-562 leukemia 12.1% | MALME-3M melanoma 51.3% | MDA-MB-231 breast 30.3% | RXF 393 renal 39.4% | SF-268 CNS 43.1% | SF-295 CNS 26.8% | SF-539 CNS 27.3% | UACC-257 melanoma 46% | M14 melanoma 30% | HCT-15 colon 20.2% | HT29 colon 16.9% | SNB-75 CNS 42.3% | SNB-19 CNS 31.6% | U251 CNS 32.2% | PC-3 prostate 34% | SK-MEL-5 melanoma 46.8% | UACC-62 melanoma 57.1% | LOX IMVI melanoma 14.8% | SK-MEL-28 melanoma 84.8%

CC1(C)CC[C@]2(C(=O)O)CC[C@]3(C)C(=CC[C@@H]4[C@@]5(C)Cc6c([nH]c7ccccc67)C(C)(C)[C@@H]5CC[C@]43C)[C@@H]2C1
inactive: DU-145 prostate 49.5% | K-562 leukemia 28.8% | MALME-3M melanoma 115% | MDA-MB-231 breast 65.5% | RXF 393 renal 67.2% | SF-268 CNS 54% | SF-295 CNS 36.7% | SF-539 CNS 36.2% | UACC-257 melanoma 88.5% | M14 melanoma 76.4% | HCT-15 colon 21.3% | HT29 colon 27.2% | SNB-75 CNS 49.4% | SNB-19 CNS 60% | U251 CNS 25.7% | PC-3 prostate 42.7% | SK-MEL-5 melanoma 73.7% | UACC-62 melanoma 63.7% | LOX IMVI melanoma 40.3% | SK-MEL-28 melanoma 83.2%

Cn1ccnc1C(=O)/C=C/c1ccc(CC(=O)Nc2ccc(F)cc2)cc1
inactive: MALME-3M melanoma 90.4% | MDA-MB-231 breast 30.1% | RXF 393 renal 35.6% | SF-268 CNS 10% | SF-295 CNS 37.1% | UACC-257 melanoma 85.3% | M14 melanoma 81.1% | HCT-15 colon 14.1% | SNB-19 CNS 19% | PC-3 prostate 36.1% | SK-MEL-5 melanoma 34% | UACC-62 melanoma 54.3% | LOX IMVI melanoma 15.2% | SK-MEL-28 melanoma 85.9%
active: DU-145 prostate -15.6% | K-562 leukemia 5.72% | SF-539 CNS 2.33% | HT29 colon -26% | SNB-75 CNS -7.25% | U251 CNS 9.49%

COc1cc2nc(-c3ccc(Cl)cc3)cc(OCCCN3CCOCC3)c2cc1OC
inactive: DU-145 prostate 43.8% | K-562 leukemia 10.3% | MALME-3M melanoma 64.9% | MDA-MB-231 breast 27.2% | RXF 393 renal 28.7% | SF-268 CNS 63.2% | SF-539 CNS 64.1% | HCT-15 colon 19.2% | HT29 colon 22.3% | SNB-75 CNS 37.5% | SNB-19 CNS 73.5% | U251 CNS 47.3% | PC-3 prostate 54% | SK-MEL-28 melanoma 60.1%
active: SF-295 CNS -39% | UACC-257 melanoma 1.42% | M14 melanoma -37.9% | SK-MEL-5 melanoma -52.6% | UACC-62 melanoma -20.9% | LOX IMVI melanoma -56%

Cc1cc2c(C(=O)NCC#N)cccc2n1-c1nc2c(c(NCc3ccccc3)n1)CCCC2
active: DU-145 prostate 2.51% | K-562 leukemia 1.31% | MALME-3M melanoma -72.1% | MDA-MB-231 breast -78.9% | RXF 393 renal -68.9% | SF-268 CNS -35.1% | SF-295 CNS -76.2% | SF-539 CNS -24.5% | UACC-257 melanoma -36.4% | M14 melanoma -45% | HCT-15 colon -52.8% | HT29 colon -3.71% | SNB-75 CNS -11.4% | SNB-19 CNS -49.1% | U251 CNS -71% | PC-3 prostate -18.8% | SK-MEL-5 melanoma -93.4% | UACC-62 melanoma -78.2% | LOX IMVI melanoma -85% | SK-MEL-28 melanoma -28.2%

Cc1cnc(C(=O)Nc2nc3ccc(S(=O)(=O)Nc4ccc(C(C)(C)C)cc4)cc3[nH]2)cn1
active: RXF 393 renal -13.9% | SF-539 CNS -33.6% | M14 melanoma 1.89% | SNB-75 CNS 5.59%
inactive: DU-145 prostate 12.4% | K-562 leukemia 11.4% | MALME-3M melanoma 43.8% | MDA-MB-231 breast 30.6% | SF-268 CNS 48.1% | SF-295 CNS 21.9% | UACC-257 melanoma 59.1% | HCT-15 colon 18% | HT29 colon 12.8% | SNB-19 CNS 31.6% | U251 CNS 18.9% | SK-MEL-5 melanoma 10.9% | UACC-62 melanoma 40.2% | LOX IMVI melanoma 42.3%

CCCNC(=O)Oc1ccc(/C(=C(\C)c2ccccc2)c2ccc(OCCCN(C)C)cc2)cc1
active: UACC-257 melanoma 8.5% | HT29 colon 5.5%
inactive: DU-145 prostate 89.7% | K-562 leukemia 11.5% | MALME-3M melanoma 40.8% | MDA-MB-231 breast 59.4% | RXF 393 renal 71.1% | SF-268 CNS 71.8% | SF-295 CNS 64% | SF-539 CNS 63.9% | M14 melanoma 25.2% | HCT-15 colon 38.7% | SNB-75 CNS 86.2% | SNB-19 CNS 84.9% | U251 CNS 68.8% | PC-3 prostate 71.7% | SK-MEL-5 melanoma 86.2% | UACC-62 melanoma 54.2% | LOX IMVI melanoma 75.6% | SK-MEL-28 melanoma 70.8%

Cc1cnc(C(=O)Nc2nc3ccc(S(=O)(=O)Nc4ccc(C5(C(F)(F)F)CC5)cc4)cc3[nH]2)cn1
active: DU-145 prostate 1.12% | RXF 393 renal -17.4% | SF-539 CNS -1.85% | M14 melanoma 6.68% | HT29 colon 9.04% | SNB-75 CNS -7.96% | SK-MEL-5 melanoma -3.91%
inactive: K-562 leukemia 10% | MALME-3M melanoma 32.2% | MDA-MB-231 breast 47.2% | SF-268 CNS 47% | SF-295 CNS 20.6% | UACC-257 melanoma 57.7% | HCT-15 colon 20.6% | SNB-19 CNS 30.1% | U251 CNS 21.8% | PC-3 prostate 18% | UACC-62 melanoma 35.3% | LOX IMVI melanoma 35.1% | SK-MEL-28 melanoma 54.1%

COc1cc(NC(C)CCCNC(=O)CCC(=O)NCCCNCCCCCCCCCCNCCCNC(=O)CCC(=O)NCCCC(C)Nc2cc(OC)cc3cccnc23)c2ncccc2c1 (stereo not drawn)
inactive: DU-145 prostate 71.8% [8 µM] | K-562 leukemia 51.2% [8 µM] | MALME-3M melanoma 38.9% [8 µM] | MDA-MB-231 breast 34.6% [8 µM] | RXF 393 renal 88.1% [8 µM] | SF-268 CNS 66% [8 µM] | SF-295 CNS 97% [8 µM] | SF-539 CNS 75.7% [8 µM] | UACC-257 melanoma 47.1% [8 µM] | M14 melanoma 87% [8 µM] | HCT-15 colon 99.1% [8 µM] | HT29 colon 73.6% [8 µM] | SNB-75 CNS 59.1% [8 µM] | SNB-19 CNS 60.5% [8 µM] | U251 CNS 50.8% [8 µM] | PC-3 prostate 78.2% [8 µM] | SK-MEL-5 melanoma 91% [8 µM] | UACC-62 melanoma 89.4% [8 µM] | LOX IMVI melanoma 51.1% [8 µM] | SK-MEL-28 melanoma 86.8% [8 µM]

O=C(O)c1ccc(NCc2cn(-c3ccc(C(F)(F)F)cc3)nc2-c2ccc(C(=O)O)cc2)cc1
inactive: DU-145 prostate 115% | K-562 leukemia 105% | MALME-3M melanoma 127% | MDA-MB-231 breast 111% | RXF 393 renal 112% | SF-268 CNS 97.8% | SF-295 CNS 100% | SF-539 CNS 97% | UACC-257 melanoma 109% | M14 melanoma 106% | HCT-15 colon 101% | HT29 colon 108% | SNB-75 CNS 91.8% | SNB-19 CNS 101% | U251 CNS 99.7% | PC-3 prostate 108% | SK-MEL-5 melanoma 103% | UACC-62 melanoma 101% | LOX IMVI melanoma 99.4% | SK-MEL-28 melanoma 112%

COC(=O)CNC(=O)[C@]12CCC(C)(C)C[C@H]1C1=CC[C@@H]3[C@@]4(C)Cc5c([nH]c6ccccc56)C(C)(C)[C@@H]4CC[C@@]3(C)[C@]1(C)CC2
inactive: DU-145 prostate 97.6% | K-562 leukemia 59.3% | MALME-3M melanoma 92.2% | MDA-MB-231 breast 93.9% | RXF 393 renal 94.2% | SF-268 CNS 84.4% | SF-295 CNS 84.7% | SF-539 CNS 102% | UACC-257 melanoma 78.8% | M14 melanoma 104% | HCT-15 colon 87.7% | HT29 colon 81% | SNB-75 CNS 87.6% | SNB-19 CNS 92.2% | U251 CNS 82.3% | PC-3 prostate 74.4% | SK-MEL-5 melanoma 98.1% | UACC-62 melanoma 81.7% | LOX IMVI melanoma 94% | SK-MEL-28 melanoma 96.7%

CC1(C)CC(=O)C2=C(C1)N(c1ccc(F)cc1F)C(N)=C(C#N)C2c1cc(Br)ccc1F (stereo not drawn)
inactive: DU-145 prostate 95.4% | K-562 leukemia 87.6% | MALME-3M melanoma 99% | MDA-MB-231 breast 96.4% | RXF 393 renal 103% | SF-268 CNS 103% | SF-295 CNS 105% | SF-539 CNS 87.8% | UACC-257 melanoma 101% | M14 melanoma 85.1% | HCT-15 colon 93.8% | HT29 colon 83.5% | SNB-75 CNS 67.1% | SNB-19 CNS 85.8% | U251 CNS 94.8% | PC-3 prostate 76.8% | SK-MEL-5 melanoma 93% | UACC-62 melanoma 91.1% | LOX IMVI melanoma 57.5% | SK-MEL-28 melanoma 109%
